Laboratory results published in PubChem BioAssay AID489012 (National Center for Advancing Translational Sciences (NCATS), 2010).
Records with an inconclusive call do not appear. Entries that show only a call come without a potency. The source made the active and inactive calls. Calls come from the whole dose curve; as a rule, active = well fitted activation curve with a large enough effect; inconclusive = small, poorly fitted or top-dose-only effect; inactive = no such curve, though single readings can be large or run the other way.

Molecular target: Relaxin receptor 1 (Homo sapiens) (UniProt Q9HBX9)
Sequence (Q9HBX9 whole entry, looked up): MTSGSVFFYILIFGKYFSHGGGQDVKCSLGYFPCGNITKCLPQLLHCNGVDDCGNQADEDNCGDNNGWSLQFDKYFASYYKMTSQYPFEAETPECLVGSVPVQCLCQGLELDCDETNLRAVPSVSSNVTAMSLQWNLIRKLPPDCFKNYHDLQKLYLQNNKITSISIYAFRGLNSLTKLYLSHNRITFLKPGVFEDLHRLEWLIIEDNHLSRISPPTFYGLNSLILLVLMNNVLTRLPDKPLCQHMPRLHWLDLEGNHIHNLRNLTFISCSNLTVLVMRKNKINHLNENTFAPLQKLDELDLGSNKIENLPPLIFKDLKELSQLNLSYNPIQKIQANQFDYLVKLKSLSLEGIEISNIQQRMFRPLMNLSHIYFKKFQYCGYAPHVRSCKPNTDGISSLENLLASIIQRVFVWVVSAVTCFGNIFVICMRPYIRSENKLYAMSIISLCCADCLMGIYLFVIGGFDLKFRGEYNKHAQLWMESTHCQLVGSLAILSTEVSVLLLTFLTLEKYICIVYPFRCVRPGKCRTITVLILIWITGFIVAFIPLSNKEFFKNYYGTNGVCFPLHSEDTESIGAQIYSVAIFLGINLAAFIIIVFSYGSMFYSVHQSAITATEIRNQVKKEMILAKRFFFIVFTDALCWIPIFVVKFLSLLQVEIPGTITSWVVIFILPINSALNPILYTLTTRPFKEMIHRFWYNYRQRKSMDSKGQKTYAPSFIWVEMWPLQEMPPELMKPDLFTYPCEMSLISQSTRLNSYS
Assay: qHTS Assay for Agonists of the Relaxin Receptor RXFP1: RXFP1 Hit Validation; note: nearly all actives have a fitted effect of over 65% in size;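 for activation: cAMP rise lowers the TR-FRET signal in lysed cells with PDE4 inhibitor present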
Conditions: HEK293T-RXFP1 cAMP TR-FRET, 30 min; series mostly up to 45 µM
Excerpt: NIH Chemical Genomics Center [NCGC] NIH Molecular Libraries Probe Production Centers Network [MLPCN] MLPCN Grant: R03 MH085705-01A1 Assay Submitter (PI): Alexander Agoulnik NCGC Assay Overview: The relaxin hormone is involved in the variety of biological functions in normal tissues and diseases. The role of relaxin is well-established in female reproduction and parturition, mammary gland and endometrial development, maintenance of myometrial quiescence during pregnancy. Relaxin signaling through its G protein-coupled receptor (GPCR) RXFP1 results in ECM remodeling through regulation of collagen deposition, cell invasiveness, proliferation and overall tissue homeostasis. […] Recombinant human relaxin (rhRlx) is currently being tested in clinical trials as a protective agent in congestive heart failure, in treating severe preeclampsia, and as an anti-fibrotic agent in systemic sclerosis. Upon relaxin binding RXFP1 activation leads to the activation of adenylate cyclase (AC) via Gs. cAMP will activate PKA, which phosphorylates many signaling proteins. Thus, detection of cAMP increase is an easy and reliable indication of relaxin receptor activation. To screen for agonists of the relaxin receptor, a HEK293T cell line stably transfected with RXFP1 was used. RXFP1 activation was assayed by changes in cAMP levels as detected with a time-resolved fluorescence energy transfer (TR-FRET) cAMP detection kit.
NCGC Assay Protocol Summary: This is a cell-based assay for cAMP second messenger response to screen for agonists of the RXFP1 receptor. The assay was conducted in the presence of a PDE4 inhibitor (Ro 20174). The cells were lysed and the cAMP levels were measured with a TR-FRET cAMP kit. Presence of cAMP in the cell lysate disrupts binding between the cryptate-labeled anti-cAMP and d2-labeled cAMP pair, leading to a decrease in the TR-FRET signal. Data were normalized to the controls for basal activity (buffer only) and 100% activity (29 nM porcine relaxin). The EC50 values were determined from concentration-response data modeled with the standard Hill equation 1536-well assay protocol for the HEK293 RXFP1 cAMP assay: (1) Add 3 ul HEK293 RXFP1 cell culture. 2000 cells/well in DMEM/F12, 10% FBS, 1x Pen/Strep (dispensed offline with MultiDrop Combi). (2) Incubate 16-24 hr at 37C, 5% CO2. (3) Add 1 ul 400uM Ro20174 in DPBS, 0.05% BSA, 0.005% Tween 20. (3) Add 23 nl compounds in DMSO solution. Final concentration was 0.5 - 58 uM. (4) Incubate 30 min at 37C, 5% CO2. (5) Add 1 ul cAMP-d2 in lysis buffer (HTRF cAMP HiRange kit, CisBio). (6) Add 1 ul anti-cAMP antibody-cryptate in lysis buffer (HTRF cAMP HiRange kit, CisBio). (7) Incubate 30 min at room temperature. […]
Potency is the fitted concentration of half-maximal effect.

Row | Compound | Potency
1 | CCNC(=O)[C@H]1O[C@@H](n2cnc3c(N)ncnc32)[C@H](O)[C@@H]1O | 0.308 µM (active)
2 | O=C(O)c1sc2cc(Cl)ccc2c1Cl | inactive
3 | Nc1ncc2[nH]cnc2n1 | 13.8 µM (active)
4 | CCC(Oc1cc(Cl)ccc1Cl)C(=O)N1CCC2(CC1)OCCO2 (centres undefined) | inactive
